Screening data (PubChem BioAssay)
A selection: hits, their analogues and other compounds. The true share with any hit is near 31%.
CYP2C19 inh: blockers of cytochrome P450 2C19 activity – biochemical, luminescence, ADME assay, primary screen | P33261 | CYP2C19 Supersomes, luciferin-H EGE luminescence, 30 min | inhibition, % at 5 µM | hit rate 21% among 96,000 | AID 778, 2007;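 active means CYP2C19 inhibition above a set limit at 5 µM in the primary screen, cut at about 50% in these data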;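 further: plate controls were negative control wells for no effect and 2.5 mM tranylcypromine positive control for full effect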
Target sequence (P33261 whole entry, looked up): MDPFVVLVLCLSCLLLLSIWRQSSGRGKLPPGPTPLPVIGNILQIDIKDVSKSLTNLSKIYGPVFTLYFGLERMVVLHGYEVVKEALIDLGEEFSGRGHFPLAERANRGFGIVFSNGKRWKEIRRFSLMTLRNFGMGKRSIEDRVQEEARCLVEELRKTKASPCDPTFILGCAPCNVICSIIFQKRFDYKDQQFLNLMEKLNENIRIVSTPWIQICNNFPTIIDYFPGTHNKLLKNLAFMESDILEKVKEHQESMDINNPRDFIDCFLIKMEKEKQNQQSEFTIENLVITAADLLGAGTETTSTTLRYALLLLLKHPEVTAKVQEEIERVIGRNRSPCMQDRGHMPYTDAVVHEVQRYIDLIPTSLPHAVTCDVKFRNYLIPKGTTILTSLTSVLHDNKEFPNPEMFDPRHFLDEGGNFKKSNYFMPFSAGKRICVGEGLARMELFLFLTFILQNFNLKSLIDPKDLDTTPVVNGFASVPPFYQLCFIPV
CYP2C9 inhib: blockers of cytochrome P450 2C9 activity – biochemical, luminescence, ADME assay, primary screen; P11712; CYP2C9 Supersomes, luciferin-H conversion; inhibition, % at 5 µM; hit rate 20% among 96,000;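 active means blocking of liver enzyme CYP2C9 beyond about 50% at 5 µM, limit read from the data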
CYP2C9 act: human CYP2C9 activators, primary screen, biochemical, luminescence; Cytochrome P450 2C9 (Homo sapiens), P11712; hit rate 1.4% among 96,000; activation factor at 5 µM; recombinant CYP2C9, luciferin-H conversion; active compounds read high; factor 1 = untreated enzyme, 0 = blocked;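 active means activation factor of 2 or more for CYP2C9 at a 5 µM dose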;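 further: 0 = sulfaphenazole-blocked wells and 1 = vehicle-only wells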
CYP2C19 act: human CYP2C19 activators, primary screen, biochemical, luminescence; Cytochrome P450 2C19 (Homo sapiens), P33261; recombinant CYP2C19, luciferin-H EGE luminescence; active compounds read high; 0 = fully inhibited enzyme, 1 = untreated enzyme; activation factor at 5 µM; 96,000 tested, under 10 active;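 active means activation factor of at least 2 at 5 µM in the primary screen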;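 further: 0 = wells with 2.5 mM tranylcypromine and 1 = vehicle-only wells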
* = called active by the depositor.

SMILES	CYP2C19 inh	CYP2C9 inhib	CYP2C9 act	CYP2C19 act
CCOc1ccc(C(=O)Nc2cc(-c3nc4ccccc4[nH]3)ccc2C)cc1[N+](=O)[O-]	82*	65*	0.4	0.2
CCC(=O)Nc1nc2nc(-c3ccccc3)cc(-c3ccccc3)n2n1	-1	22	0.8	1
Cc1ccc2nsnc2c1S(=O)(=O)NCCc1c(C)[nH]c2ccc(F)cc12	78*	33	0.7	0.2
Cc1ccc(CSc2nnc(-c3ccco3)n2N)cc1	8	-19	1.2	0.9
c1ccc(-c2oc3ncnc(NCCCN4CCOCC4)c3c2-c2ccccc2)cc1	90*	94*	0.1	0.1
CCCCOc1ccc(C(=O)N2CCCCCC2)cc1	4	-7	1.1	1
CCOC(=O)CSc1nnc(-c2ccc(OC)cc2)n1CC	14	27	0.7	0.9
CN=C1SC(CC(=O)NCCc2ccc(OC)c(OC)c2)C(=O)N1C (configuration not stated)	-19	-27	1.3	1.2
CC(C)OCCCNC(=O)NC12CC3CC(CC(C3)C1)C2	57*	7	0.9	0.4
C=CCSc1nc2ccccc2n1C(=O)/C=C/c1cc(OC)c(OC)c(OC)c1	55*	78*	0.2	0.5
O=C(Nc1ccc(S(=O)(=O)N2CCCCC2)cc1)c1ccc(CN2CCc3ccccc3C2)cc1	49	68*	0.3	0.5
O=C(O)c1cc(Cl)ccc1NC(=O)C1CCCO1 (configuration not stated)	-8	13	0.9	1.1
Cc1cc(C)nc(SCC(=O)c2ccc3c(c2)OCCO3)n1	40	-55	1.5	0.6
COC(=O)CNC(=O)C(C)NC(=O)OCc1ccccc1 (configuration not stated)	-2	-7	1.1	1
O=C(Nc1ccccc1)c1ccn[nH]1	0	1	1	1
C=CCn1c(=N)n(CC(=O)O)c2ccccc21	2	4	1	1
O=C(OCn1ncc(Br)c(Br)c1=O)c1ccc(F)cc1	89*	28	0.7	0.1
Cc1ccc(OCc2nnc(SCc3nc4ccccc4[nH]3)n2Cc2ccco2)cc1	19	65*	0.4	0.8
CCCSc1nnc2n(Cc3ccccc3)c(=O)c3c4c(sc3n12)CCC4	-20	-18	1.2	1.2
CN(C)N1C(N)=C(C#N)C(c2cccnc2)C2=C1CC(C)(C)CC2=O (configuration not stated)	1	4	1	1
COc1ccc(CCNC(=O)CSc2nnc(-c3cccc(C)c3)o2)cc1OC	56*	36	0.6	0.4
COC(=O)c1cc2ccsc2n1Cc1nc(-c2ccc(Cl)cc2)oc1C	55*	89*	0.1	0.5
CCOC(=O)c1cnc(SCc2nc(N)nc(Nc3ccc(C)cc3)n2)nc1N	54*	54*	0.5	0.5
NC(=O)CN1CCN(C(=O)NC2CCCCC2)CC1	-15	-17	1.2	1.2
O=C(Cn1c(=O)oc2cc(S(=O)(=O)NCc3ccccc3)ccc21)NCc1ccco1	2	61*	0.4	1
SMILES	CYP2C19 inh	CYP2C9 inhib	CYP2C9 act	CYP2C19 act
CCN1CCN(S(=O)(=O)c2ccc(S(=O)(=O)N(CC)Cc3ccccc3)cc2)CC1	47	6	0.9	0.5
O=C(C1CCN(S(=O)(=O)c2ccc(Br)s2)CC1)N1CCc2ccccc21	43	12	0.9	0.6
Cc1cccc2cc3c(NC(=O)c4ccccn4)nn(C)c3nc12	-3	10	0.9	1
Cc1cc(C)n(CC(O)CN(c2ccccc2)S(=O)(=O)c2ccccc2)n1 (configuration not stated)	13	18	0.8	0.9
CCOC(=O)Cn1nnc(-c2ccc(SC)cc2)n1	46	-3	1	0.5
O=S(=O)(NCCSc1ccc(Cl)cc1)c1ccc(F)cc1	37	57*	0.4	0.6
Cc1ccc(C(=O)Nc2ccc(S(=O)(=O)N3CCc4ccccc4C3)cc2)o1	61*	29	0.7	0.4
O=C1c2cccnc2C(=O)N1Cc1ccc(F)cc1	18	3	1	0.8
CCOC(=O)Cn1c(=O)oc2cc(S(=O)(=O)NCc3cccs3)ccc21	14	30	0.7	0.9
c1ccc(CN2CCN(c3ncccn3)CC2)nc1	54*	42	0.6	0.5
O=c1oc2ccccc2cc1NCc1ccccc1O	59*	22	0.8	0.4
COc1ccc(OC)c(NC(=O)CSc2nnc(CNC(=O)c3ccco3)o2)c1	9	26	0.7	0.9
CCN(CC)CCn1c(NCc2nc3ccccc3n2Cc2ccccc2)nc2ccccc21	19	86*	0.1	0.8
O=C(NCc1ccc(Cl)cc1Cl)c1ccccn1	99*	-23	1.2	0
Cc1ccc(SCCC(=O)Nc2cccc(N(C)S(C)(=O)=O)c2)cc1	91*	83*	0.2	0.1
Cn1nc([N+](=O)[O-])nc1Oc1ccccc1N	-7	-12	1.1	1.1
COCCn1c(C)cc(C(=O)COC(=O)c2ccc(NC(=O)CC#N)cc2)c1C	-3	-13	1.1	1
CCC(OC(=O)c1cc2sccc2n1C)C(=O)NCc1ccco1 (configuration not stated)	54*	72*	0.3	0.5
CC(=O)Oc1c(C)cc(O)c2ccccc12	62*	19	0.8	0.4
CC1(C(=O)CSc2nc3ccccc3s2)CCC(=O)O1 (configuration not stated)	22	3	1	0.8
COc1ccccc1N1CCN(CC(=O)c2c(C)[nH]c3cc(C)ccc23)CC1	62*	4	1	0.4
O=C(O)CC(c1ccccc1)c1ccccc1	-5	52*	0.5	1.1
CCc1ccc(NC(=O)N(CCOC)C2CCN(C(C)=O)CC2)cc1	8	-17	1.2	0.9
COc1ccc(N/C=C(/C(C)=O)c2ccccc2)cc1	89*	90*	0.1	0.1
O=C(Cn1ccc2ccccc2c1=O)NCC1COc2ccccc2O1 (configuration not stated)	8	-21	1.2	0.9
